# Source: the supplement of paper PMC8728848
# This is one part of a sample in which the strongest signals are shown more often than they occur.
# Columns and labels:
# Assay in all cases: glycan array binding signal (z-score within array); higher = stronger binding
# Details in all cases: glycan notation: IUPAC condensed, linker removed
# [1] = molecular target: Fuc(a1-2)Gal(b1-3)GalNAc(b1-3)Gal(a1-4)Gal(b1-4)Glc
# Procedure, shortened: (§1)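 Negative Z-scores can be read as non-binding. The Z-score is calculated within each array and then averaged across arrays of one protein sequence at different concentrations or buffers and across linkers. Arrays, 3228 in all, were curated from the Consortium for Functional Glycomics database and kept only where the protein sequence was available.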
# [2] = molecular target: Fuc(a1-2)Gal(b1-3)GalNAc(b1-4)[Neu5Ac(a2-3)]Gal(b1-4)Glc
# Procedure, shortened: as §1
# Fuc(a1-2)Gal(b1-3)GlcNAc = molecular target: Fuc(a1-2)Gal(b1-3)GlcNAc
# Procedure, shortened: as §1
# [3] = molecular target: Fuc(a1-2)Gal(b1-3)[Fuc(a1-4)]GlcNAc(b1-3)[Fuc(a1-3)[Gal(b1-4)]GlcNAc(b1-6)]Gal(b1-4)Glc
# Procedure, shortened: as §1
# [4] = molecular target: Fuc(a1-2)Gal(b1-4)GlcNAc(b1-3)GalNAc
# Procedure, shortened: as §1
# [5] = molecular target: Fuc(a1-2)Gal(b1-4)[Fuc(a1-3)]GlcNAc(b1-3)GalNAc
# Procedure, shortened: as §1
# [6] = molecular target: Fuc(a1-2)[Gal(a1-3)]Gal(b1-3)GlcNAc(b1-2)Man(a1-3)[Fuc(a1-2)[Gal(a1-3)]Gal(b1-3)GlcNAc(b1-2)Man(a1-6)]Man(b1-4)GlcNAc(b1-4)[Fuc(a1-6)]GlcNAc
# Procedure, shortened: as §1
# [7] = molecular target: Fuc(a1-2)[Gal(a1-3)]Gal(b1-4)Glc
# Procedure, shortened: as §1
# [8] = molecular target: Fuc(a1-2)[GalNAc(a1-3)]Gal(b1-4)GlcNAc(b1-2)Man(a1-3)[Fuc(a1-2)[GalNAc(a1-3)]Gal(b1-4)GlcNAc(b1-2)Man(a1-6)]Man(b1-4)GlcNAc(b1-4)[Fuc(a1-6)]GlcNAc
# Procedure, shortened: as §1
# [9] = molecular target: Fuc(a1-3)[Gal(b1-4)]GlcNAc(b1-2)Man(a1-3)[Fuc(a1-3)[Gal(b1-4)]GlcNAc(b1-2)Man(a1-6)]Man(b1-4)GlcNAc(b1-4)[Fuc(a1-6)]GlcNAc
# Procedure, shortened: as §1
# Gal(a1-2)Gal = molecular target: Gal(a1-2)Gal
# Procedure, shortened: as §1
# [10] = molecular target: Gal(a1-3)Gal(b1-4)GlcNAc(b1-3)GalNAc
# Procedure, shortened: as §1
# [11] = molecular target: Gal(a1-3)Gal(b1-4)[Fuc(a1-3)]GlcNAc
# Procedure, shortened: as §1
# [12] = molecular target: Gal(a1-4)Gal(b1-4)GlcNAc(b1-2)Man(a1-3)[Gal(a1-4)Gal(b1-4)GlcNAc(b1-2)Man(a1-6)]Man(b1-4)GlcNAc(b1-4)GlcNAc
# Procedure, shortened: as §1
# [13] = molecular target: Gal(b1-3)GalNAc(b1-4)[Neu5Ac(a2-3)]Gal(b1-4)Glc
# Procedure, shortened: as §1
# [14] = molecular target: Gal(b1-3)GlcNAc(b1-2)Man(a1-3)[Gal(b1-3)GlcNAc(b1-2)Man(a1-6)]Man(b1-4)GlcNAc(b1-4)GlcNAc
# Procedure, shortened: as §1
# [15] = molecular target: Gal(b1-3)GlcNAc(b1-3)Gal(b1-3)GlcNAc
# Procedure, shortened: as §1
# [16] = molecular target: Gal(b1-3)GlcNAc(b1-3)Gal(b1-4)[Fuc(a1-3)]GlcNAc(b1-6)[Gal(b1-3)GlcNAc(b1-3)]Gal(b1-4)Glc
# Procedure, shortened: as §1
# Gal(b1-4)GlcNAc(b1-2)Man = molecular target: Gal(b1-4)GlcNAc(b1-2)Man
# Procedure, shortened: as §1
# [17] = molecular target: Gal(b1-4)GlcNAc(b1-2)[Gal(b1-4)GlcNAc(b1-4)]Man(a1-3)[Gal(b1-4)GlcNAc(b1-2)[Gal(b1-4)GlcNAc(b1-6)]Man(a1-6)]Man(b1-4)GlcNAc(b1-4)GlcNAc
# Procedure, shortened: as §1
# [18] = molecular target: Gal(b1-4)GlcNAc(b1-3)Gal(b1-3)GlcNAc
# Procedure, shortened: as §1
# [19] = molecular target: Gal(b1-4)GlcNAc(b1-3)Gal(b1-4)[Fuc(a1-3)GlcNAc(b1-6)]Gal(b1-4)Glc
# Procedure, shortened: as §1
# Gal6S(b1-4)Glc = molecular target: Gal6S(b1-4)Glc
# Procedure, shortened: as §1
# GalNAc(b1-6)GalNAc = molecular target: GalNAc(b1-6)GalNAc
# Procedure, shortened: as §1
# GlcA(b1-3)Gal = molecular target: GlcA(b1-3)Gal
# Procedure, shortened: as §1
# [20] = molecular target: GlcNAc(a1-4)Gal(b1-3)GlcNAc
# Procedure, shortened: as §1
# [21] = molecular target: GlcNAc(a1-4)Gal(b1-4)GlcNAc(b1-3)Gal(b1-4)Glc
# Procedure, shortened: as §1
# [22] = molecular target: GlcNAc(a1-4)Gal(b1-4)GlcNAc(b1-3)Gal(b1-4)GlcNAc
# Procedure, shortened: as §1
# [23] = molecular target: GlcNAc(a1-6)Gal(b1-4)GlcNAc
# Procedure, shortened: as §1
# [24] = molecular target: GlcNAc(b1-2)Man(a1-3)[GlcNAc(b1-2)Man(a1-6)]Man(b1-4)GlcNAc(b1-4)[Fuc(a1-6)]GlcNAc
# Procedure, shortened: as §1
# [25] = molecular target: GlcNAc(b1-4)GlcNAc(b1-4)GlcNAc
# Procedure, shortened: as §1
# Kdn(a2-3)Gal(b1-4)GlcNAc = molecular target: Kdn(a2-3)Gal(b1-4)GlcNAc
# Procedure, shortened: as §1
# [26] = molecular target: Man(a1-2)Man(a1-6)[Man(a1-3)]Man(a1-6)[Man(a1-2)Man(a1-2)Man(a1-3)]Man
# Procedure, shortened: as §1
# [27] = molecular target: Man(a1-3)[Man(a1-6)]Man(a1-6)[Man(a1-3)]Man(b1-4)GlcNAc(b1-4)GlcNAc
# Procedure, shortened: as §1
# Man(a1-6)Man = molecular target: Man(a1-6)Man
# Procedure, shortened: as §1
# Man(b1-4)GlcNAc = molecular target: Man(b1-4)GlcNAc
# Procedure, shortened: as §1
# [28] = molecular target: Neu5Ac(a2-3)Gal(b1-3)GalNAc(b1-4)[Neu5Ac(a2-3)]Gal(b1-4)Glc
# Procedure, shortened: as §1
# [29] = molecular target: Neu5Ac(a2-3)Gal(b1-4)GlcNAc(b1-2)Man(a1-3)[Neu5Ac(a2-6)Gal(b1-4)GlcNAc(b1-2)Man(a1-6)]Man(b1-4)GlcNAc(b1-4)GlcNAc
# Procedure, shortened: as §1
# [30] = molecular target: Neu5Ac(a2-3)Gal(b1-4)GlcNAc(b1-3)Gal(b1-3)GlcNAc
# Procedure, shortened: as §1
# [31] = molecular target: Neu5Ac(a2-3)Gal(b1-4)[Fuc(a1-3)]GlcNAc(b1-3)Gal(b1-4)[Fuc(a1-3)]GlcNAc(b1-3)Gal(b1-4)[Fuc(a1-3)]GlcNAc
# Procedure, shortened: as §1
# [32] = molecular target: Neu5Ac(a2-6)Gal(b1-4)GlcNAc(b1-3)Gal(b1-4)GlcNAc(b1-3)Gal(b1-4)GlcNAc
# Procedure, shortened: as §1
binder,measurement,setting,value
"CD72 ectodomain (Homo sapiens), P21854 (protein) RYLQVSQQLQQTNRVLEVTNSSLRQQLRLKITQLGQSAEDLQGSRRELAQSQEALQVEQRAHQAAEGQLQACQADRQKTKETLQSEEQQRRALEQKLSNMENRLKPFFTCGSADTCCPSGWIMHQKSCFYISLTSKNWQESQKQCETLSSKLATFSEIYPQSHSYYFLNSLLPNGGSGNSYWTGLSSNKDWKLTDDTQRTRTYAQSSKCNKVHKTWSWWTLESESCRSSLPYICEMTAFRFPD",glycan array binding signal (z-score),[1],-0.867
same,glycan array binding signal (z-score),[2],0.01
same,glycan array binding signal (z-score),Fuc(a1-2)Gal(b1-3)GlcNAc,1.12
same,glycan array binding signal (z-score),[3],-0.186
same,glycan array binding signal (z-score),[4],1.08
same,glycan array binding signal (z-score),[5],5.72
same,glycan array binding signal (z-score),[6],2.7
same,glycan array binding signal (z-score),[7],0.3
same,glycan array binding signal (z-score),[8],0.886
same,glycan array binding signal (z-score),[9],0.575
same,glycan array binding signal (z-score),Gal(a1-2)Gal,0.56
same,glycan array binding signal (z-score),[10],-1.69
same,glycan array binding signal (z-score),[11],1.45
same,glycan array binding signal (z-score),[12],0.8
same,glycan array binding signal (z-score),[13],1.16
same,glycan array binding signal (z-score),[14],1.6
same,glycan array binding signal (z-score),[15],-0.958
same,glycan array binding signal (z-score),[16],2.26
same,glycan array binding signal (z-score),Gal(b1-4)GlcNAc(b1-2)Man,0.51
same,glycan array binding signal (z-score),[17],-0.561
same,glycan array binding signal (z-score),[18],-0.795
same,glycan array binding signal (z-score),[19],-0.359
same,glycan array binding signal (z-score),Gal6S(b1-4)Glc,-0.925
same,glycan array binding signal (z-score),GalNAc(b1-6)GalNAc,-0.435
same,glycan array binding signal (z-score),GlcA(b1-3)Gal,2.21
same,glycan array binding signal (z-score),[20],-1.11
same,glycan array binding signal (z-score),[21],0.006
same,glycan array binding signal (z-score),[22],4.25
same,glycan array binding signal (z-score),[23],4.24
same,glycan array binding signal (z-score),[24],2.59
same,glycan array binding signal (z-score),[25],0.82
same,glycan array binding signal (z-score),Kdn(a2-3)Gal(b1-4)GlcNAc,0.726
same,glycan array binding signal (z-score),[26],-0.32
same,glycan array binding signal (z-score),[27],0.977
same,glycan array binding signal (z-score),Man(a1-6)Man,-0.096
same,glycan array binding signal (z-score),Man(b1-4)GlcNAc,2.32
same,glycan array binding signal (z-score),[28],-0.087
same,glycan array binding signal (z-score),[29],0.127
same,glycan array binding signal (z-score),[30],1.03
same,glycan array binding signal (z-score),[31],1.73
same,glycan array binding signal (z-score),[32],0.371
